Data on 7 compounds can be found in PubChem BioAssay (EPA / NIEHS).

Each structure is given as a SMILES string. Calls of active or inactive are those of the source. How the source made its calls: active means hit-call score of the fitted dose curve at least 0.9, where 1 is the maximum; inactive means score below 0.9.

Holding throughout (settings): mRNA level, 48 h; actives raise or lower the signal
Read-out in assay [1]: Glutathione S-Transferase (GSTA2), GSTA2 (gene 2939)
Kind of assay: LTEA_HepaRG_GSTA2: Life Technologies and Expression Analysis (LTEA) Assay for Glutathione S-Transferase (GSTA2) using HepaRG (AID 2283497). Summed up:
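qRT-PCR readout of GSTA2 transcript, normalized to three housekeeping genes, fitted bidirectionally against 0.5% DMSO baseline. Differentiated HepaRG cells received compound for 48 h at 8 concentrations (top 100 uM, half-log steps).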

Read-out in assay [2]: Glutamate-cysteine ligase catalytic (GCLC), GCLC (gene 2729)
Put plainly: LTEA_HepaRG_GCLC: Life Technologies and Expression Analysis (LTEA) Assay for Glutamate-cysteine ligase catalytic (GCLC) using HepaRG (AID 2283498). Summed up:
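HepaRG, 48 h exposure, 8-pt half-log series from 100 uM, 0.5% DMSO vehicle; TaqMan qRT-PCR for GCLC mRNA, housekeeping-normalized; bidirectional curve fit vs DMSO baseline.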

Read-out in assay [3]: growth arrest and DNA damage 45 (GADD45G), GADD45G (gene 10912)
Kind of assay: LTEA_HepaRG_GADD45G: Life Technologies and Expression Analysis (LTEA) Assay for growth arrest and DNA damage 45 (GADD45G) using HepaRG (AID 2283499). Summed up:
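Gain or loss of GADD45G mRNA, quantified by TaqMan qRT-PCR against three housekeeping genes, is fitted in both directions relative to 0.5% DMSO. Human HepaRG cultures receive test chemical for 48 h at up to 100 uM.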

Read-out in assay [4]: Heat shock 70 kDa protein 1 (HSPA1A), gene 3303
Put plainly: LTEA_HepaRG_HSPA1A: Life Technologies and Expression Analysis (LTEA) Assay for Heat shock 70 kDa protein 1 (HSPA1A) using HepaRG (AID 2283502). Summed up: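 HepaRG, 48 h exposure, 8-pt half-log CRC from 100 uM in 0.5% DMSO, duplicates. Readout: TaqMan qRT-PCR of HSPA1A mRNA, housekeeping-normalized (ACTB/GAPDH/POLR2A). Bidirectional fit vs 0.5% DMSO baseline.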

Read-out in assay [5]: Hypoxia-inducible factor 1-alpha (Homo sapiens) (UniProt Q16665)
Kind of assay: LTEA_HepaRG_HIF1A: Life Technologies and Expression Analysis (LTEA) Assay for Hypoxia-inducible factor 1 (HIF1A) Trancription factor using HepaRG (AID 2283503). Summed up: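 Gain- or loss-of-signal HIF1A mRNA changes are fitted against a DMSO baseline. HepaRG cultures receive eight concentrations, highest 100 uM, for 48 h in serum-free induction medium with 0.5% DMSO.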

Read-out in assay [6]: 3-Hydroxy-3-Methylglutaryl-CoA Synthase 2 (HMGCS2), HMGCS2 (gene 3158)
Kind of assay: LTEA_HepaRG_HMGCS2: Life Technologies and Expression Analysis (LTEA) Assay for 3-Hydroxy-3-Methylglutaryl-CoA Synthase 2 (HMGCS2) using HepaRG (AID 2283504). Summed up: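 HepaRG, plated 48 h then switched to serum-free induction media; cmpd 8-pt, max 100 uM, 1/2-log, 0.5% DMSO, n=2, 48 h. HMGCS2 mRNA by Fluidigm TaqMan qRT-PCR, ACTB/GAPDH/POLR2A norm; bidirectional fit vs DMSO.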

Read-out in another assay: HGF (gene 3082)
Put plainly: LTEA_HepaRG_HGF: Life Technologies and Expression Analysis (LTEA) Assay for Hepatocyte Growth Facto (HGF) using HepaRG (AID 2283505). The gist of the method:
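Read-out is HGF transcript level by qRT-PCR, normalized to three housekeeping genes, fitted bidirectionally against 0.5% DMSO vehicle. Human HepaRG cells received test chemicals for 48 h at up to 100 uM.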

Read-out in assay [7]: Insulin Like Growth Factor 1 (IGF1), IGF1 (gene 3479)
Put plainly: LTEA_HepaRG_IGF1: Life Technologies and Expression Analysis (LTEA) Assay for Insulin Like Growth Factor 1 (IGF1) using HepaRG (AID 2283506). The gist of the method:
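qRT-PCR readout of IGF1 mRNA, normalized to three housekeeping genes, after 48 h chemical exposure of HepaRG cells. Concentrations: 8-point half-log series, top 100 uM, 0.5% DMSO vehicle. Gain or loss fitted against DMSO baseline.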

Read-out in assay [8]: Intercellular Adhesion Molecule 1 (ICAM1), ICAM1 (gene 3383)
Kind of assay: LTEA_HepaRG_ICAM1: Life Technologies and Expression Analysis (LTEA) Assay for Intercellular Adhesion Molecule 1 (ICAM1) using HepaRG (AID 2283507). The gist of the method: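 Readout is qRT-PCR mRNA level, normalized to three housekeeping genes and fitted bidirectionally against 0.5% DMSO vehicle. Human HepaRG cultures received compound for 48 h, top concentration 100 uM with half-log dilutions.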

Read-out in assay [9]: Insulin-like growth factor-binding protein 1 (IGFBP1), IGFBP1 (gene 3484)
Put plainly: LTEA_HepaRG_IGFBP1: Life Technologies and Expression Analysis (LTEA) Assay for Insulin-like growth factor-binding protein 1 (IGFBP1) using HepaRG (AID 2283508). Summed up: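 Thawed HepaRG cells are plated for 48 h, switched to serum-free induction medium, then dosed in duplicate for another 48 h (100 uM top, half-log steps). Lysates in RLT go to qRT-PCR, and gain or loss of signal is fitted relative to vehicle.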

Read-out in assay [10]: Interleukin 6 (IL6), IL6 (gene 3569)
Kind of assay: LTEA_HepaRG_IL6: Life Technologies and Expression Analysis (LTEA) Assay for Interleukin 6 (IL6) using HepaRG (AID 2283509). Summed up:
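qRT-PCR read-out of IL6 transcript, normalized to three housekeeping genes, after 48 h chemical exposure of HepaRG cells; 8-point half-log series, top 100 uM, 0.5% DMSO vehicle. Bidirectional curve fitting against DMSO baseline.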

Read-out in assay [11]: Interleukin 6 Receptor (IL6R), IL6R (gene 3570)
Put plainly: LTEA_HepaRG_IL6R: Life Technologies and Expression Analysis (LTEA) Assay for Interleukin 6 Receptor (IL6R) using HepaRG (AID 2283510).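 On AC50: differentiated human HepaRG liver cells in serum-free induction medium.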 Summed up:
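HepaRG, 48 h exposure, 8-pt half-log series, top 100 uM, 0.5% DMSO vehicle, duplicates. Read-out: TaqMan qRT-PCR of IL6R transcript, housekeeping-gene normalized. Gain or loss fitted relative to DMSO baseline.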

Read-out in assay [12]: Keratin 19 (KRT19), KRT19 (gene 3880)
Kind of assay: LTEA_HepaRG_KRT19: Life Technologies and Expression Analysis (LTEA) Assay for Keratin 19 (KRT19) using HepaRG (AID 2283512). The gist of the method: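 KRT19 transcript levels, measured by Fluidigm qRT-PCR against three housekeeping genes, are fitted for gain or loss of signal relative to DMSO. Human HepaRG cells receive test chemicals (top 100 uM, half-log steps, 0.5% DMSO) for 48 hours.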

Read-out in assay [13]: JUN Transcription Factor, JUN (gene 3725)
Put plainly: LTEA_HepaRG_JUN: Life Technologies and Expression Analysis (LTEA) Assay for JUN Transcription Factor using HepaRG (AID 2283513). Summed up: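 HepaRG, 48 h exposure, 8-pt half-log series top 100 uM, 0.5% DMSO, duplicate. JUN mRNA by qRT-PCR (Fluidigm), housekeeping-normalized (ACTB/GAPDH/POLR2A); bidirectional curve fit vs DMSO baseline.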

Read-out in assay [14]: Lipase C (LIPC), LIPC (gene 3990)
Kind of assay: LTEA_HepaRG_LIPC: Life Technologies and Expression Analysis (LTEA) Assay for Lipase C (LIPC) using HepaRG (AID 2283514). The gist of the method:
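HepaRG, 48 h exposure, 8-pt half-log series from 100 uM in 0.5% DMSO, duplicates. Readout: LIPC mRNA by Fluidigm qRT-PCR, housekeeping-normalized (ACTB/GAPDH/POLR2A). Gain or loss fitted bidirectionally against DMSO baseline.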

Read-out in assay [15]: Lipoprotein lipase (LPL), LPL (gene 4023)
Kind of assay: LTEA_HepaRG_LPL: Life Technologies and Expression Analysis (LTEA) Assay for Lipoprotein lipase (LPL) using HepaRG (AID 2283515). Summed up:
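HepaRG, 48 h exposure, 8-pt half-log dilutions from 100 uM, 0.5% DMSO vehicle, duplicates; qRT-PCR (Fluidigm array) of LPL mRNA vs housekeeping genes; bidirectional curve fit relative to DMSO baseline.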

Read-out in assay [16]: MicroRNA 122 (MIR122), gene 406906
Kind of assay: LTEA_HepaRG_MIR122: Life Technologies and Expression Analysis (LTEA) Assay for MicroRNA 122 (MIR122) using HepaRG (AID 2283516). Further: the transcript read is the microRNA miR-122. Summed up:
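qRT-PCR read-out (TaqMan, Fluidigm array), normalized to three housekeeping genes; HepaRG cells dosed 48 h at 8 concentrations up to 100 uM in 0.5% DMSO, duplicate; gain or loss fitted against DMSO baseline.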

Read-out in assay [17]: Glutathione S-transferase M3 (GSTM3), GSTM3 (gene 2947)
Put plainly: LTEA_HepaRG_GSTM3: Life Technologies and Expression Analysis (LTEA) Assay for Glutathione S-transferase M3 (GSTM3) using HepaRG (AID 2283501). Summed up:
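HepaRG, plated 48 h, then serum-free induction medium; test chemical 48 h, duplicate; 100 uM top, half-log x8, 0.5% DMSO. Read-out: GSTM3 mRNA (TaqMan qRT-PCR, Fluidigm array). Bidirectional fit vs DMSO.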

Read-out in assay [18]: Potassium channel subfamily K member 1 (KCNK1), KCNK1 (gene 3775)
Kind of assay: LTEA_HepaRG_KCNK1: Life Technologies and Expression Analysis (LTEA) Assay for Potassium channel subfamily K member 1 (KCNK1) using HepaRG (AID 2283511). Summed up:
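HepaRG, 48 h exposure, 8-pt half-log series top 100 uM, 0.5% DMSO vehicle, duplicates. Readout: KCNK1 transcript by qRT-PCR (Fluidigm array), housekeeping-normalized; bidirectional curve fit relative to DMSO baseline.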

Chain of Hypoxia-inducible factor 1-alpha (Homo sapiens) (Q16665 whole entry, looked up): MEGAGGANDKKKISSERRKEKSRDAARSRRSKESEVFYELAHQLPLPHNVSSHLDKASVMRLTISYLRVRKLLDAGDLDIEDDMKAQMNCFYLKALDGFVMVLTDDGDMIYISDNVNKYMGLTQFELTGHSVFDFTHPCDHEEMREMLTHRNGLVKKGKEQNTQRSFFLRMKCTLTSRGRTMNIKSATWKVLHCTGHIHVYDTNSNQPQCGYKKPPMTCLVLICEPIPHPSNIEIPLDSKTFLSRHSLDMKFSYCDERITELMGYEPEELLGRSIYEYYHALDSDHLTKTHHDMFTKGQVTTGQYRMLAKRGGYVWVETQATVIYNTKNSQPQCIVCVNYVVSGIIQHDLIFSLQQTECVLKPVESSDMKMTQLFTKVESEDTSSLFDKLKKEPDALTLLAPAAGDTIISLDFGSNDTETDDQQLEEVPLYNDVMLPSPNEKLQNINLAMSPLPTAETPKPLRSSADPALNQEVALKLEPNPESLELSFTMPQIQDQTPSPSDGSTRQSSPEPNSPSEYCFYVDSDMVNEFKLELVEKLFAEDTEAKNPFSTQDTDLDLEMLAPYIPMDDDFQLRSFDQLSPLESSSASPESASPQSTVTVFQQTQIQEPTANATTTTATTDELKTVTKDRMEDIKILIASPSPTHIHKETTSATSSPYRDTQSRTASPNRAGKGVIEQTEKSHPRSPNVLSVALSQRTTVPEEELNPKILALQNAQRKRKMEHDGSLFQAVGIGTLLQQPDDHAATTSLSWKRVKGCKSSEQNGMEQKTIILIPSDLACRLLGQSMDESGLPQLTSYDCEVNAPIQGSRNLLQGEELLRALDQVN

With `NC1CCCCC1`, the compound was called inactive in [1], in [2], in assay [3], in assay [4], in assay [5] and in assay [6]. The call (with HGF (gene 3082); in assay [7]; in assay [8]; in assay [9]; in assay [10]; in [11]) was inactive. In addition, the call in assay [12], in assay [13], in [14], in [15] and in assay [16] was inactive.

`Oc1ccccc1O`: the result in assay [1], in [2], in assay [3], in [17], in assay [4] and in [6] was inactive. Also, the compound was called inactive (with HGF (gene 3082); in assay [7]; in assay [8]; in [9]; in assay [10]; in [11]). Besides, the call in assay [18], in assay [12], in assay [13], in [14], in assay [15] and in assay [16] was inactive.

As for `CCc1nc(N)nc(N)c1-c1ccc(Cl)cc1`, the AC50 was 41.8 µM (active) in assay [1]; 78.1 µM (active) in assay [3]; 68.8 µM (active) in assay [6]; 50 µM (active) with HGF (gene 3082); 11.8 µM (active) in [7]; 57.7 µM (active) in assay [9]. The AC50 is 26.7 µM (active) in assay [11]; 75.5 µM (active) in assay [12]; 68.6 µM (active) in assay [14]; 75.1 µM (active) in assay [15]; 33.2 µM (active) in assay [16]. The compound was called inactive in assay [2], in [4], in [8], in assay [10] and in assay [13].

In the case of `CC1(C)C(=O)NC(=O)N1CO`, the outcome in assay [1], in assay [2], in assay [3], in [4], in assay [5] and in assay [6] was inactive. Besides, the result (in the assay with HGF (gene 3082); in assay [7]; in [8]; in [9]; in assay [10]; in assay [11]) was inactive. The compound was called inactive in [18], in assay [12], in assay [13], in assay [14], in [15] and in assay [16].

For the compound `CCCCCCCC(=O)OC`, the compound was called inactive in assay [1], in assay [2], in [3], in [4], in assay [5] and in assay [6]. In addition, the result (in the assay with HGF (gene 3082); in assay [7]; in assay [8]; in [9]; in assay [10]; in assay [11]) was inactive. Moreover, the call in assay [18], in assay [12], in assay [13], in assay [14] and in [16] was inactive. Also, the AC50 in assay [15] is 12.4 µM (active).

Consider `CC(C)OC(=O)C(C)(C)Oc1ccc(C(=O)c2ccc(Cl)cc2)cc1`, for which the result (in assay [1]; in [2]; in [3]; in assay [17]; in [4]; in the assay with HGF (gene 3082)) was inactive. Further, the result in assay [7], in assay [8], in assay [9], in assay [10], in assay [11] and in assay [18] was inactive. Further, the compound was called inactive in assay [12], in [14], in assay [15] and in assay [16]. Also, the AC50 in [6] is 4.29 µM (active).

Regarding `O=NO`, the call in [1], in assay [2], in [3], in assay [17], in assay [4] and in assay [5] was inactive. The compound was called inactive (in assay [6]; with HGF (gene 3082); in assay [7]; in [8]; in assay [9]; in [10]). Besides, the outcome in assay [11], in assay [18], in [12], in [13], in assay [14] and in [15] was inactive. The compound was called inactive in [16].
